# Source: PubChem BioAssay (Tox21)
# Several values for one entry are separate records, joined by “and”; a condition that tells them apart may be missing. Equal entries are not always repeated. Inconclusive results are not listed. Entries that show only a call come without a potency. The source holds several records for some structures; these can differ, active in one and inactive in another. Activity calls are given as the source filed them. Unless noted, the call rests on the fitted dose curve; in most records, active means well fitted curve in the direction sought with a large enough effect in the repeat runs; inconclusive means weak or mixed curves; inactive means no such curve, though single readings can be large; an effect the other way counts as inactive or inconclusive.
# Tests used:
# [1] = qHTS assay to identify small molecule agonists of the progesterone receptor (PR) signaling pathway - cell viability counter screen (AID 1346799; calls by dose curve; further: nearly all actives have a fitted effect of over 45% in size)
# Outline: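 Cytotoxicity in PR-bla HEK293T cells: 16 h compound, 37C; CellTiter-Glo added post-FRET read; luminescence after 30 min RT.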
# [2] = qHTS assay to identify small molecule antagonists of the TGF-beta/Smad signaling pathway - cell viability counter screen (AID 1346824); further: nearly all actives have a fitted effect of over 50% in size
# Outline: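 SBE-bla HEK 293T cells were plated overnight at 37 C, then given compounds in DMSO plus TGF-beta1 (added as 0.25 ng/mL solution) for 5 hr. After the bla read, CellTiter-Glo was added to the same wells and luminescence read after 30 min at room temperature.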
# [3] = qHTS assay to identify small molecule agonists of the TGF-beta/Smad signaling pathway - cell viability counter screen (AID 1346829); further: nearly all actives have a fitted effect of over 45% in size
# Outline: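 CellTiter-Glo luminescence readout; SBE-bla HEK 293T cells, overnight plating, compound 5 hr at 37 C/5% CO2, then bla substrate 2 hr RT, then CellTiter-Glo 30 min RT.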
# [4] = qHTS assay to identify small molecule agonists of the TGF-beta/Smad signaling pathway (AID 1346859; active means well fitted activation curve with a large enough effect in the signal ratio in the repeat runs, not every such curve was filed as active; the % refers to the signal ratio; on activation: series mostly up to about 77 µM)
# Outline: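 Stable Smad binding element-beta-lactamase HEK 293T cells; 5 hr compound exposure at 37 C under 5% CO2; 2 hr room-temperature substrate step; fluorescence excited at 405 nm, collected at 460 nm and 530 nm.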
# [5] = target: Thyrotropin-releasing hormone receptor (Homo sapiens) (UniProt P34981); assay: qHTS assay to identify small molecule antagonists of the thyrotropin-releasing hormone receptor (TRHR) signaling pathway (AID 1346877; active means well fitted inhibition curve with a large enough effect in the repeat runs, not every such curve was filed as active)
# Chain of Thyrotropin-releasing hormone receptor (Homo sapiens) (P34981 whole entry, looked up): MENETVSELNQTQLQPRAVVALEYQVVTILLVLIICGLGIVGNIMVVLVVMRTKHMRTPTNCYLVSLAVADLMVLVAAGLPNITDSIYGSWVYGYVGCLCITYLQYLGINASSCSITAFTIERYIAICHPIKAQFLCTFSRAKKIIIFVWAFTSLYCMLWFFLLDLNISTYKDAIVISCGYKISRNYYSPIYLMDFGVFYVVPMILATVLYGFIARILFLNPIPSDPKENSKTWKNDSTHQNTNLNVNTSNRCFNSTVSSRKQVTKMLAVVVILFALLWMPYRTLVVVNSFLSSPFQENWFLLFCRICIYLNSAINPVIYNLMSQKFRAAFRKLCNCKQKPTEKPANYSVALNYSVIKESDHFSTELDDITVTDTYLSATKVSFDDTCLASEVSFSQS
# Outline: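 In this cell-based calcium flux format, HEK293 cells expressing TRHR received test compound for 5 min before the agonist TRH (1 nM final). Dye loading lasted 2 h at 37 °C.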
# [6] = target: Thyrotropin-releasing hormone receptor (Homo sapiens) (UniProt P34981); assay: qHTS assay to identify small molecule agonists of the thyrotropin-releasing hormone receptor (TRHR) signaling pathway (AID 1346891; calls by dose curve; on activation: series mostly up to about 58 µM)
# Outline: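 In 1536-format, 1500 TRHR-Hek293 cells per well grew 18 h, took up calcium dye for 2 h at 37 °C, received compound, and were read kinetically; 15-point titrations, triplicates.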
# [7] = Human pregnane X receptor (PXR) small molecule agonists, qHTS cell viability counter screen (AID 1346977); further: nearly all actives have a fitted effect of over 50% in size
# Outline: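 Readout is CellTiter-Fluor fluorescence from PXR-Luc HepG2 cells. Plated cells rested 5hr, then were treated with compounds for 24hr at 37C and 5% CO2, with reagent present during the last hour.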
# [8] = Caspase-3/7 induction in HepG2 cells by small molecules, qHTS assay (AID 1346978); further: nearly all actives have a fitted effect of over 15% in size
# Outline: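 Wild-type HepG2 cells (2,000/well) were settled 5 h at 37 C, 5% CO2, then exposed to compounds in DMSO for 17 h. Caspase-3/7 activity was read by luminescence 30 min after adding Caspase-Glo 3/7 reagent at room temperature.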
# [9] = Caspase-3/7 induction in CHO-K1 cells by small molecules, qHTS assay (AID 1346980); further: nearly all actives have a fitted effect of over 15% in size
# Outline: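 Wild-type cells were seeded at 1,500 per well and settled 5 hr at 37 C, 5% CO2, then exposed to DMSO-dissolved compounds for 17 hr. Caspase-Glo 3/7 reagent was added, and luminescence was read after 30min at room temperature.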
# [10] = Caspase-3/7 induction in CHO-K1 cells by small molecules, qHTS cell viability counter screen (AID 1346979); further: nearly all actives have a fitted effect of over 35% in size
# Outline: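 To flag cytotoxic compounds, treated CHO-K1 wild-type cells were given CellTiter-Fluor at 16hr and read fluorescently after 1hr at 37C; the caspase-3/7 luminescence was measured in these same wells.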
# Potency means the concentration at half of the fitted maximal effect.
SMILES,Potency [1],Potency [2],Potency [3],Potency [4],Potency [5],Potency [6],Potency [7],Potency [8],Potency [9],Potency [10]
O=P1(N(CCCl)CCCl)NCCCO1 (stereo not given),inactive,inactive,inactive,inactive,inactive,inactive,inactive,inactive,inactive,
Nc1ccccc1,inactive,inactive,inactive,inactive,inactive,inactive,inactive,inactive,inactive,inactive
COP(=O)(OC)C(O)C(Cl)(Cl)Cl (stereo not given),inactive,inactive,inactive,inactive,inactive,inactive,inactive,inactive,inactive,
N#CS,inactive,inactive,inactive,inactive,inactive,inactive,inactive,inactive,inactive,inactive
CC[N+](CC)(CC)CC,inactive,inactive,inactive,inactive,,,inactive,inactive,inactive,
Cc1cc(Cl)ccc1OCC(=O)O,inactive,inactive,inactive,inactive,,,inactive,inactive,inactive,
CC[N+]1(C)CCCC1,inactive,inactive,inactive,inactive,,,inactive,inactive,inactive,
O=C(O)c1nc(Cl)ccc1Cl,inactive,inactive,inactive,inactive,,,inactive,inactive,inactive,
CCCC[n+]1ccccc1C,inactive,inactive,inactive,inactive,,,inactive,inactive,inactive,
CCCCCCCCCCCCn1cc[n+](C)c1,,,,inactive,,,,43.6 µM (active) and inactive,inactive,
CCn1cc[n+](C)c1C,inactive,inactive,inactive,inactive,,,inactive,inactive,inactive,
CC[n+]1ccccc1,inactive and 48.2 µM (active),inactive,inactive,inactive,,,inactive and 6.06 µM (active),inactive,inactive,
Cc1cc(-c2ccc(N)c(C)c2)ccc1N,inactive,inactive,inactive,inactive,,,inactive,inactive,inactive,
CN(C)[C@@H]1C(=O)C(C(N)=O)=C(O)[C@@]2(O)C(=O)C3=C(O)c4c(O)cccc4[C@@](C)(O)[C@H]3[C@H](O)[C@@H]12,inactive,inactive,inactive,inactive,,,inactive,inactive,inactive,
CCCC[n+]1ccccc1,inactive,inactive,inactive,inactive,,,inactive,inactive,inactive,
CCCC[N+]1(C)CCCCC1,inactive,inactive,inactive,inactive,,,inactive,inactive,inactive,
CCCCCC[n+]1ccccc1,inactive,inactive,inactive,inactive,,,,inactive,inactive,inactive
C[N+](C)(C)Cc1ccccc1,inactive,inactive,inactive,48.7 µM (active) and inactive,,,inactive,inactive,inactive,
CCCCCCCCCCCCCC[P+](CCCCCC)(CCCCCC)CCCCCC,,,15.6 µM (active) and 24.7 µM (active) and inactive,inactive,,,3.87 µM (active) and 6.16 µM (active) and 1.72 µM (active),inactive,inactive and 13.8 µM (active),4.35 µM (active) and 6.16 µM (active) and 2.73 µM (active)

SMILES,Potency [1],Potency [2],Potency [3],Potency [4],Potency [5],Potency [6],Potency [7],Potency [8],Potency [9],Potency [10]
CC(=O)[O][Hg][c]1ccccc1,5.4 µM (active) and 5.45 µM (active) and 5.96 µM (active),7.69 µM (active) and 8.71 µM (active) and 10.7 µM (active),8.63 µM (active) and 7.76 µM (active) and 9.52 µM (active),,,,2.24 µM (active) and 3.06 µM (active) and 4.73 µM (active),inactive,inactive,762 nM (active) and 1.09 µM (active) and 1.88 µM (active)
CCCCCCCCCCn1cc[n+](C)c1,,inactive,inactive,inactive,,,2.76 µM (active),inactive,inactive,
Oc1cccc2cccnc12,770 nM (active) and inactive,inactive,inactive,inactive,,,,54.8 µM (active) and inactive and 10.6 µM (active),inactive,
CC(=O)O,inactive,inactive,inactive,inactive,,,inactive,inactive,inactive,inactive
CCCC[n+]1ccc(C)cc1,inactive and 60.8 µM (active),,inactive,inactive,inactive and 24 µM (active),inactive and 15.5 µM (active),inactive and 6.12 µM (active),inactive and 54.2 µM (active),inactive,inactive and 54.2 µM (active)
CCC(=O)C(CC(C)N(C)C)(c1ccccc1)c1ccccc1 (stereo not given),43.5 µM (active),,inactive,,,,27.4 µM (active),inactive,inactive,
O=C(O)c1ccccc1O,inactive,inactive,inactive,inactive,,,inactive,inactive,inactive,
CCCCCCCCCCCCCCCCn1cc[n+](C)c1,inactive and 61.7 µM (active) and 30.7 µM (active),,,inactive,,,,inactive,inactive,
CCC[N+]1(C)CCCC1,inactive,inactive,inactive,inactive,,,inactive,inactive,inactive,
CCCCCCn1cc[n+](C)c1,inactive,inactive,inactive,inactive,,,13.9 µM (active),inactive,inactive,
CCC[N+]1(C)CCCCC1,inactive,inactive,inactive,inactive,,,inactive,inactive,inactive,
O=C(O)COc1ccc(Cl)cc1Cl,inactive,inactive,inactive,inactive,,,inactive,inactive,inactive,
CCOP(=S)(OCC)Oc1ccc2c(C)c(Cl)c(=O)oc2c1,inactive,inactive,inactive,,inactive,inactive,inactive,inactive,inactive,
CCCCCCCCCCCC(=O)O,inactive,inactive,inactive,inactive,,,inactive,inactive,inactive,
CCCCCCCCn1cc[n+](C)c1,,inactive,inactive,inactive,,,9.68 µM (active) and 7.76 µM (active) and 8.72 µM (active),inactive,inactive,
OCCOc1ccccc1,inactive,inactive,inactive,inactive,,,inactive,inactive,inactive,
CCCCn1cc[n+](C)c1C,inactive,inactive,inactive,inactive,,,inactive,inactive,inactive,
COc1ccc(N)cc1,inactive,inactive,inactive,inactive,,,inactive,inactive,inactive,
